Sm TGR inh – inhibitors of Schistosoma mansoni thioredoxin glutathione reductase. Q962Y6. purified TGR, DTNB reduction, TNB absorbance 405 nm. Potency, µM (doses to about 114 µM), most hits filed as inhibitors. 3% of 360,000 active; further: nearly all actives have a fitted effect of over 60% in size
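TGR 20 nM + NADPH 100 uM (dispensed conc.), cpd preinc 15 min RT; start with NADPH (500 uM addition) then DTNB (15 mM addition). Kinetic TNB absorbance, 405 nm filter. Four-parameter Hill fit across titration.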
Giardia FBPA inh – inhibitors of Giardia lamblia fructose-1,6-bisphosphate aldolase; AID 2451; purified Giardia FBPA; 0.71% of 290,000 active; A8B2U2; Potency, µM (top dose mostly 59.6 µM), actives largely listed as inhibitors; further: nearly all actives have a fitted effect of over 55% in size
Target sequence (A8B2U2 whole entry, looked up): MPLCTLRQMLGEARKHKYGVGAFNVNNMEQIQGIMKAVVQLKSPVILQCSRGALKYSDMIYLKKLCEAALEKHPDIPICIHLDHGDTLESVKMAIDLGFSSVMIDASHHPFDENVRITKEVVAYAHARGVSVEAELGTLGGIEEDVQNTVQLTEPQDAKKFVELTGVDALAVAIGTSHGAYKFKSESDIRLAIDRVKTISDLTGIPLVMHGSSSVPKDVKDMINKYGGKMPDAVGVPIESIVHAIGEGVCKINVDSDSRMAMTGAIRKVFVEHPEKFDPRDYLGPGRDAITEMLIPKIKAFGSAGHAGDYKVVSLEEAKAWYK
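Giardia FBPA (40 nM reagent) was preincubated 10 min at RT with compound (up to 57.5 uM final), then substrate plus GAPDH/TPI/NAD/arsenate coupling system with diaphorase/resazurin was added; resorufin fluorescence (525/598 nm) was read after 20 min.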
CHX counter – affects cycloheximide protein synthesis inhibition readout, counter-screen; cell reporter, cycloheximide protein synthesis inhibition counterscreen; max response, %; AID 2314; 12% of 300,000 active; in the data active means max response mostly above about 13%, no sharp cut-off; inactive means mostly below about 14%; further: read at 38.3 µM for the half of the compounds with a filed dose
Shiga toxin inh – Shiga toxin inhibition. inhibition, % at 38.7 µM. 9.2% of 290,000 active. Vero cells, Shiga toxin protein synthesis inhibition reporter; in the data active means inhibition mostly above about 28%, no sharp cut-off; inactive means mostly below about 43%
LmPK inhibitor – inhibitors of Leishmania mexicana pyruvate kinase | Q27686 | purified LmPK, Kinase-Glo ATP luminescence, 1 h | Potency, µM (top dose mostly 57.5 µM), actives largely listed as inhibitors | 0.37% of 290,000 active
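Screened at intermediate enzyme activity to detect both inhibitors and activators: LmPK at 0.1 nM, with a 0.5 nM enzyme column as activation reference. PEP 0.5 mM, ADP 0.1 mM; ATP detected by luminescence after 1 h.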
Tb PYK inh – inhibitors of Trypanosoma brucei pyruvate kinase; Potency, µM (doses to about 76.8 µM), usual class: inhibitors; TbPYK enzyme, Kinase-Glo Plus ATP luminescence, 45 min; 0.12% of 410,000 active; further: nearly all actives have a fitted effect of over 50% in size
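Luminescence from Kinase-Glo Plus, added after a 45-minute room-temperature reaction, served as the end-point read-out. The enzyme and substrate were preincubated with compound before ADP (130 uM final) initiated turnover. Concentration-effect curves came from normalized qHTS data.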
Hits are given with their value; – = inactive; ? = inconclusive; · = no result given; [ ] = remark or other dose. The full list was thinned out, with hits kept by preference. Unless noted, the call rests on the fitted dose curve; in most records, active means well fitted curve in the direction sought with a large enough effect; inconclusive means small, poorly fitted or top-dose-only effect, or another doubt; inactive means no such curve, though single readings can be large; an effect the other way counts as inactive or inconclusive.

SMILES	Sm TGR inh	Giardia FBPA inh	CHX counter	Shiga toxin inh	LmPK inhibitor	Tb PYK inh
COc1ccc(NC(=O)Cn2c(=O)n(-c3cccc(C(F)(F)F)c3)c(=O)c3sccc32)cc1	–	·	·	·	·	–
Cc1ccccc1NC1=C/C(=N\S(=O)(=O)c2ccc(C(=O)O)cc2)c2ccccc2C1=O	?	0.79µM	–	36	–	–
CCC12CN3CC(C)(CN(C1)C3c1ccccc1C)C2=O (stereo not drawn)	–	·	·	·	·	–
O=C(CSCc1ccccc1)Nc1ccc2c(c1)OCO2	–	–	39	115	–	–
O=[N+]([O-])c1cccc(-c2nnc(SCc3cccnc3)o2)c1	–	–	13	–	–	–
Cc1ccc(CNC(=O)C2CCCN(c3nnc(-n4c(C)ccc4C)s3)C2)cc1 (stereo not drawn)	?	·	·	·	·	–
COc1ccc(NS(=O)(=O)c2cc(Br)cc3c2N(C(=O)C2CC2)CC3)cc1OC	–	·	·	·	·	–
CCC(C(=O)Nc1cc(C(=O)Nc2cc(C)ccn2)ccc1Cl)c1ccccc1 (stereo not drawn)	–	–	19	–	–	–
Cc1oc(-c2ccc(Cl)cc2)nc1CS(=O)CC(=O)NCCCN1CCOCC1 (stereo not drawn)	–	·	–	–	–	–
Cc1ccccc1C(=O)N1CCN(CCc2ccccn2)CC1	–	·	·	·	·	–
N#Cc1cn(-c2ccccc2)nc1-c1ccccc1	–	–	21.4	–	–	–
O=C1c2ccccc2C(Nc2ccc3nc(-c4cccnc4)[nH]c3c2)N1Cc1ccco1 (stereo not drawn)	?	–	–	–	–	–
COc1cc(/C=N/Nc2ccc(Cl)c(C(=O)O)c2)ccc1OC(=O)c1ccco1	–	–	37	68	–	–
CN(C(=O)Cn1nc(Cc2cccnc2)c2ccccc2c1=O)c1cccc(C(F)(F)F)c1	–	·	·	·	·	–
CCOC(=O)c1c(S(=O)(=O)NCC(=O)N2CCN(c3cccc(Cl)c3)CC2)c(C)n(C)c1C	–	·	·	·	·	–
COc1ccc(NC(=O)c2nc(S(=O)(=O)Cc3cccc(C)c3)ncc2Cl)c(OC)c1	–	·	–	–	–	–
O=C(NCC(c1ccc(Cl)cc1)N1CCCCC1)c1ccccc1F (stereo not drawn)	–	·	·	·	·	–
Cc1cc(C)cc(-n2ncc3c2CCCC3NC(=O)c2csnn2)c1 (stereo not drawn)	–	–	–	22	–	–
COc1ccc(C(=O)Nn2c(SCC(=O)c3ccccc3)nc3ccccc3c2=O)cc1	–	–	38	–	–	–
COc1ccc(NC(=O)Nc2cnccn2)cc1OC	–	–	–	–	–	–
COc1cc(CNc2ncnc3ccc(-c4c(C)noc4C)cc23)cc(OC)c1OC	·	–	–	–	·	·
COc1ccc(/C=N/Nc2nnc(C)n2N)cc1OC(C)=O	–	?	12.5	–	–	–
O=C(CSc1ncccn1)Nc1ccc2c(c1)CCC2	–	–	36.4	128.5	–	–
O=C(Nc1ccc(NC(=O)C23CC4CC(CC(C4)C2)C3)cn1)c1ccco1	–	–	48	69	–	–
CN(Cc1nc(-c2ccccn2)no1)S(=O)(=O)c1ccccc1	–	–	24.1	60.9	–	–
SMILES	Sm TGR inh	Giardia FBPA inh	CHX counter	Shiga toxin inh	LmPK inhibitor	Tb PYK inh
Cc1cc(NC(=O)CSc2ncc(C(=O)O)n2-c2ccc(F)cc2)no1	·	·	·	·	·	–
COc1ccc(CCNC(=O)c2cnc(C)cn2)cc1	–	·	–	–	–	–
O=C(COc1ccc(Cl)cc1)Nc1ccc(O)c(-c2nc3ccccc3s2)c1	–	·	·	·	·	–
Cc1cccc(CNC(=O)Cn2ccc3cc(S(=O)(=O)N4CCC(C)CC4)ccc32)c1	–	·	·	·	·	–
Cc1cc(C(=O)NC2CCCc3c2cnn3-c2ccc(C)c(C)c2)n(C)n1 (stereo not drawn)	–	·	–	–	–	–
COc1ccc(C(=O)Nn2c(SCc3ccc([N+](=O)[O-])cc3)nc3ccccc3c2=O)cc1	–	–	25	82	–	–
CCCC(=O)OCc1cnc(C)c2oc(=O)c(C(=O)Nc3cccc(C(F)(F)F)c3)cc12	–	·	·	·	·	–
O=C(COC(=O)CNC(=O)c1ccccc1)NC12CC3CC(CC(C3)C1)C2	·	·	·	·	·	–
CCC(=O)Nc1ccc(Oc2ccc3c(c2)C(=O)NC3=O)cc1	–	–	–	–	–	–
CC(C)c1ccc(N(C(=O)c2csnn2)C(C(=O)NC2CCCC2)c2ccncc2)cc1 (stereo not drawn)	–	–	30	66	–	–
